Results from PubChem BioAssay (EPA / NIEHS).
Active and inactive are the calls of the source. How the source made its calls: active means hit-call score of the fitted dose curve at least 0.9, where 1 is the maximum; inactive means score below 0.9.

Key:
[1] = ATG_CMV_CIS: Attagene CIS-FACTORIAL HepG2 Assay for human CMV (Internal Marker) (AID 2282928); conditions: HepG2 CMV promoter reporter, transcription factor profiling; actives raise or lower the signal;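 further: endpoint acts as a background internal control marker rather than a target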
How it was run: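 Bidirectional fits against DMSO are applied to reporter mRNA, read by RT-PCR with capillary electrophoresis, from HepG2 cells exposed 24 h. The endpoint serves as an internal CMV background marker within the cis-factorial reporter panel.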

[2] = ATG_DR4_LXR_CIS: Attagene CIS-FACTORIAL HepG2 Assay for human Liver X Receptor (LXR), DR4 submotif (AID 2282929); conditions: HepG2 Attagene DR4 cis-reporter, mRNA transcription; actives raise or lower the signal
How it was run: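 DR4 cis-reporter in HepG2, 24 h exposure. Detection: RT-PCR, 6-FAM labelling, CE fragment analysis. Endpoint fitted bidirectionally, DMSO = baseline.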

[3] = target: Aryl hydrocarbon receptor (Homo sapiens) (UniProt P35869); assay: ATG_Ahr_CIS: Attagene CIS-FACTORIAL HepG2 Assay for human Aryl Hydrocarbon Receptor (Ahr) (AID 2282930); conditions: HepG2 AhR cis-factorial reporter transcription; actives raise or lower the signal
Sequence of Aryl hydrocarbon receptor (Homo sapiens) (P35869 whole entry, looked up): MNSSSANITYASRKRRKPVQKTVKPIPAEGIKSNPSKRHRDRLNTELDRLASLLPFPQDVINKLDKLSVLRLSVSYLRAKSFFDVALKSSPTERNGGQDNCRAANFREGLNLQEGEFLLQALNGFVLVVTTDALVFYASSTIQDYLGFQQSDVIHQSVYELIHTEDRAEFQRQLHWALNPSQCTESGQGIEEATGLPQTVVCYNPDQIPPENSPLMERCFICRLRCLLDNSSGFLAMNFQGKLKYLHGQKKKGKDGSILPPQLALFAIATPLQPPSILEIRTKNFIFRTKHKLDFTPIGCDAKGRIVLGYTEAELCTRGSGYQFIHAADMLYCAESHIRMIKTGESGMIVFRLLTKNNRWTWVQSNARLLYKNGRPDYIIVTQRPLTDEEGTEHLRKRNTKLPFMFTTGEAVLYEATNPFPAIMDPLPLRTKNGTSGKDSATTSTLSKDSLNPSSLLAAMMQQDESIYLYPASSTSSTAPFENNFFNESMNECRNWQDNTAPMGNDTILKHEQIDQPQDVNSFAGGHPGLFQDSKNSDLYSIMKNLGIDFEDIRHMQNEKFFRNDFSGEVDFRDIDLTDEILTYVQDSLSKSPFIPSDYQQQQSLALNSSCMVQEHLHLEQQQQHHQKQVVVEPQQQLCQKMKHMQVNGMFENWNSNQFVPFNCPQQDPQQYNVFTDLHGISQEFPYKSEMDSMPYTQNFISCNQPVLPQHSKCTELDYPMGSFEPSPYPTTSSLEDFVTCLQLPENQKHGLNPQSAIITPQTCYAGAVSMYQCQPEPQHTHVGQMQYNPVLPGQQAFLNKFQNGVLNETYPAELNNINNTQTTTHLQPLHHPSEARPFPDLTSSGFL
How it was run: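 Read-out: reporter mRNA quantified by RT-PCR with fluorescent primer extension and capillary electrophoresis. Human HepG2 liver cells carried transfected cis-promoter reporter units and were exposed to chemical for 24 h; gain or loss fitted relative to DMSO.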

[4] = ATG_AP_1_CIS: Attagene CIS-FACTORIAL HepG2 Assay for human Activator Protein 1 (AP-1) (AID 2282931); conditions: HepG2 Attagene cis-factorial AP-1 reporter mRNA; actives raise or lower the signal
How it was run: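 Cis-regulated reporter units transiently expressed in HepG2 report endogenous transcription-factor activity. Signal: reporter mRNA at 24 h, via RT-PCR and fluorescent capillary electrophoresis. Endpoint derived by bidirectional fitting, DMSO as negative control.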

[5] = ATG_AP_2_CIS: Attagene CIS-FACTORIAL HepG2 Assay for human Activator Protein 2 (AP-2) (AID 2282932); conditions: HepG2 AP-2 cis-reporter, Attagene transcription factor profiling; actives raise or lower the signal
How it was run: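 Read-out: fluorescent reporter mRNA via RT-PCR and capillary electrophoresis, 24 h post-dose in transiently transfected HepG2. Endogenous factors drive cis-promoter reporters; gain or loss of signal fitted bidirectionally against DMSO.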

[6] = ATG_BRE_CIS: Attagene CIS-FACTORIAL HepG2 Assay for human Bone Morphogenetic Protein (BMP) Response Element (BRE) (AID 2282933); conditions: HepG2 BMP response element reporter, Attagene transcription factor profiling; actives raise or lower the signal
How it was run: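 Transient MRTU transfection of human HepG2 liver cells; 24 h compound treatment; total RNA isolated, reverse-transcribed, PCR-amplified, 6-FAM labelled, HpaI-cut, capillary electrophoresis. DMSO = negative control/baseline, bidirectional fit.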

[7] = target: Retinoic acid receptor alpha (Homo sapiens) (UniProt P10276); assay: ATG_DR5_RAR_CIS: Attagene CIS-FACTORIAL HepG2 Assay for human Retinoic Acid Receptor Alpha (RARE), DR5 submotif (AID 2282934); conditions: HepG2 Attagene cis-factorial RARE DR5 reporter, mRNA; actives raise or lower the signal;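 on AC50: reporter responds to endogenous RAR alpha beta and gamma in HepG2 not RARA alone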
Sequence of Retinoic acid receptor alpha (Homo sapiens) (P10276 whole entry, looked up): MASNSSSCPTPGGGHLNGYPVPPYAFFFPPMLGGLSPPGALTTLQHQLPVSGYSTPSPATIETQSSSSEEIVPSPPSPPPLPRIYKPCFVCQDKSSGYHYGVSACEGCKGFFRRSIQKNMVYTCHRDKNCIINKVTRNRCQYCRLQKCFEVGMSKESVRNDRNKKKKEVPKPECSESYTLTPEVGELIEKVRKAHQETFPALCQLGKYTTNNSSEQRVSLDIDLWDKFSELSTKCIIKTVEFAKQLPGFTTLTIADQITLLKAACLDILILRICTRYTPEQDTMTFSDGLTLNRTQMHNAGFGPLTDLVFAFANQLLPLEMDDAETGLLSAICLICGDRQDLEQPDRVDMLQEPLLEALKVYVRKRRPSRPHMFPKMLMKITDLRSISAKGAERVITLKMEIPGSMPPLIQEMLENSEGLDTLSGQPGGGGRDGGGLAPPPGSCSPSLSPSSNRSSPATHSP
How it was run: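 Read-out: DR5-driven reporter transcript measured by RT-PCR, 6-FAM primer extension, HpaI digest and capillary electrophoresis. Human HepG2 liver cells carry transiently transfected cis-element reporter constructs; dosing lasts 24 h. Gain or loss of signal fitted against DMSO baseline.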

[8] = target: Transcription factor E2F1 (Homo sapiens) (UniProt Q01094); assay: ATG_E2F_CIS: Attagene CIS-FACTORIAL HepG2 Assay for human E2F Transcription Factor 1 (AID 2282935); conditions: HepG2 Attagene cis-reporter, E2F reporter RNA transcripts; actives raise or lower the signal
Sequence of Transcription factor E2F1 (Homo sapiens) (Q01094 whole entry, looked up): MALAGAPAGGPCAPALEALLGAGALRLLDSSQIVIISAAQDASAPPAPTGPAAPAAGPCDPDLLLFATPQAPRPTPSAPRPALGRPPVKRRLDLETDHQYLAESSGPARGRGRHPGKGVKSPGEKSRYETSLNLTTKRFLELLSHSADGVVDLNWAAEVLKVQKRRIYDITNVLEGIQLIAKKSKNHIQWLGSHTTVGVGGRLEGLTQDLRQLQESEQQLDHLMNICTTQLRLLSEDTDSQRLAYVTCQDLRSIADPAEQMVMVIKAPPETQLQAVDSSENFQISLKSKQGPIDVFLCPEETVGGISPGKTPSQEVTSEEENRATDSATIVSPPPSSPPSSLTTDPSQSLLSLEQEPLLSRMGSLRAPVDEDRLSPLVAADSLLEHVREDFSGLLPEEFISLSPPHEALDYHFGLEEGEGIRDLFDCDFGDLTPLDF
How it was run: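 Transient MRTU transfection of HepG2; 24 h compound exposure; RNA → oligo(dT) RT → PCR → FAM label → HpaI cut → CE fluorescence. Gain/loss of signal fit against DMSO.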

[9] = ATG_E_Box_CIS: Attagene CIS-FACTORIAL HepG2 Assay for human Enhancer Box (E-box) (AID 2282936); conditions: HepG2 E-box cis-reporter transcription, actives raise or lower the signal
How it was run: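 Transiently transfected HepG2, endogenous TF-driven reporters, 24 h dosing. Readout: RT-PCR plus capillary electrophoresis of fluorescent reporter fragments. Gain or loss of signal fitted bidirectionally against DMSO baseline.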

[10] = ATG_M_61_CIS: Attagene CIS-FACTORIAL HepG2 Assay for M61 Transcription Factor (Internal Marker) (AID 2282937); conditions: HepG2 Attagene CIS-FACTORIAL M61 internal marker reporter; actives raise or lower the signal
How it was run: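 Background-control endpoint: HepG2 cells with cis-regulated reporter constructs, 24 h exposure, reporter mRNA detected via fluorescent primer extension and capillary electrophoresis; values from bidirectional fitting with DMSO baseline.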

Measured: AC50

O=[N+]([O-])c1cccc2ccccc12
active: [3] 51.4 µM
inactive: all other assays above

Nc1nc(=S)[nH][nH]1
inactive: all assays above

CCOc1ccc(N)cc1
inactive: all assays above

CC(=Cc1ccccc1)[N+](=O)[O-]
inactive: [3] | [6] | [7] | [10]
active: [1] 19.3 µM | [2] 5.88 µM | [4] 19.9 µM | [5] 16.6 µM | [8] 13.5 µM | [9] 17 µM

OC(Cc1ccccc1Cl)(Cn1cncn1)C1(Cl)CC1 (stereo unspecified)
inactive: all assays above

NC(=O)c1ccc(N)nc1
inactive: all assays above

C#C[C@]1(O)CC[C@H]2[C@@H]3CCC4=CC(=O)CC[C@]4(C)[C@H]3CC[C@@]21C
inactive: all assays above

CN(N=O)C(N)=O
inactive: all assays above

Cc1cc(Cl)ccc1OC(C)C(=O)O (stereo unspecified)
active: [3] 28.5 µM
inactive: all other assays above

CC(C)N(C(=O)CCl)c1ccccc1
inactive: [1] | [3] | [6] | [10]
active: [2] 8.6 µM | [4] 11.6 µM | [5] 50.4 µM | [7] 59.1 µM | [8] 48.1 µM | [9] 18 µM

CCCCC(CC)COC(=O)Cl (stereo unspecified)
not listed: [9]
inactive: all other assays above

CCOC(=O)C(SP(=S)(OC)OC)c1ccccc1 (stereo unspecified)
inactive: all assays above

CCCCCCCCCCCCCl
inactive: all assays above

CCOC(=O)OC1=C(c2cc(C)ccc2C)C(=O)NC12CCC(OC)CC2 (stereo unspecified)
inactive: all assays above

O=S(=O)(C(Cl)(Cl)Cl)C(Cl)(Cl)Cl
active: [4] 2.78 µM | [6] 18.7 µM | [8] 6.13 µM | [9] 14.7 µM
inactive: all other assays above

Cc1cc(SCc2sc(-c3ccc(C(F)(F)F)c(F)c3)nc2C)ccc1OCC(=O)O
active: [2] 23.8 µM | [5] 51.2 µM
inactive: all other assays above

COCC(=O)N(c1c(C)cccc1C)[C@H](C)C(=O)OC
not listed: [9]
inactive: all other assays above

COCCl
inactive: all assays above

ClCc1ccccc1CCl
active: [1] 56 µM | [2] 16.6 µM | [4] 59.7 µM | [9] 33.4 µM
inactive: all other assays above

O=C(Nc1ccc(Br)cc1)c1cc(Br)cc(Br)c1O
active: [3] 0.63 µM | [6] 13.3 µM | [7] 4.76 µM
inactive: all other assays above

CCC[CH2][Sn]([Cl])([Cl])[CH2]CCC
active: [1] 0.721 µM | [2] 0.807 µM | [6] 0.316 µM
inactive: all other assays above

c1csc(-c2ccc(-c3cccs3)s2)c1
active: [2] 2.08 µM | [3] 0.739 µM | [4] 8.14 µM
inactive: all other assays above

OC[P+](CO)(CO)CO
not listed: [9]
inactive: all other assays above

C=CCN=C=S
not listed: [9]
inactive: all other assays above
